Shown are actives, neighbours in structure and some others; about 19% of the full set was active somewhere.
TDP1 inh = inhibitors of human tyrosyl-DNA phosphodiesterase TDP1. Q9NUW8. recombinant TDP1, AlphaScreen DNA substrate cleavage. Potency, µM (titrated, usually from 130 µM), inactives show at the top dose activity change, negative = inhibition, actives largely listed as inhibitors. 0.28% of 350,000 active. AID 485290; also: nearly all actives have a fitted effect of over 40% in size
Target sequence (Q9NUW8 whole entry, looked up): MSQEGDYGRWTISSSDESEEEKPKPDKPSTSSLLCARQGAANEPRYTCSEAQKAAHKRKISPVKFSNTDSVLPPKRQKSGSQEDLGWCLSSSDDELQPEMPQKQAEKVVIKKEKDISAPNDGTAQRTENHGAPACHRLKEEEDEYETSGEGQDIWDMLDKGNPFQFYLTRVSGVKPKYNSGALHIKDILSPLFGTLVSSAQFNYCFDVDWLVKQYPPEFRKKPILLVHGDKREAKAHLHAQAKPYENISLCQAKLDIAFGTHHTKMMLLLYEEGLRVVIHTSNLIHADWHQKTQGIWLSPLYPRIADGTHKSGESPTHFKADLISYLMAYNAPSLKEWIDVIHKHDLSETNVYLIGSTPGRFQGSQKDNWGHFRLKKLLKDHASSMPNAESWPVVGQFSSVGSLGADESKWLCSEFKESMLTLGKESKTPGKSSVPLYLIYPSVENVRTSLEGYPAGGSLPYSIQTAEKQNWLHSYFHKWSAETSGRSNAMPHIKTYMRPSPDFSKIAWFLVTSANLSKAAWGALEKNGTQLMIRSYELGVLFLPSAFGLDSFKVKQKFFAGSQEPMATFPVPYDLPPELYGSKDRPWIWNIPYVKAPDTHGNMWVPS
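E. coli-derived human Tdp1, 1 nM final. Cpd preinc 15 min RT; substrate 15 nM final, 5 min RT; AS bead mix 10 ug/ml final, 10 min RT. Signal loss = tyrosine-FITC cleavage. No-enzyme wells = max signal.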
RORg inh = ROR gamma (mouse) transcription inhibition; Drosophila S2 Gal4-RORgamma UAS-luciferase reporter, 20 h; 5.4% of 310,000 active; Potency, µM (doses to about 53.6 µM), without a hit: top-dose activity change, negative = inhibition, usual class: inhibitors; P51450; also: nearly all actives have a fitted effect of over 60% in size
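Schneider cells (Drosophila), stable Gal4 DBD–ROR gamma + UAS-luc; 1 hr cmpd preincubation; Cu2+ induction 700 uM final; 20 hr ambient; luminescence.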
DT40 TDP1 no CPT = qHTS for Inhibitors of human tyrosyl-DNA phosphodiesterase 1 (TDP1): qHTS in cells in absence of CPT; DT40 Tdp1-/- hTDP1 cells, no CPT, ATP luminescence, 48 h; Potency, µM (top dose mostly 46.2 µM), for the others: top-dose activity change, negative = growth inhibition, hits mostly inhibitors; 15% of 420,000 active; AID 686978, 2013; also: nearly all actives have a fitted effect of over 55% in size
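Growth of hTDP1-complemented DT40 Tdp1-knockout cells is measured by ATP luminescence after at least 48 hr compound exposure at 37 °C, with DMSO substituting for the 20 nM CPT used in the parallel screen.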
Gal4-VP16 FLuc = counter-screen for ROR gamma inhibitors: Gal4-VP16 reporter; Drosophila S2 Gal4-VP16 UAS-luciferase, luminescence, 20 h; Potency, µM (top dose mostly 53.6 µM), for the others: top-dose activity, negative = inhibition, actives largely listed as inhibitors; 3.5% of 310,000 active; AID 2546;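 also: Gal4-VP16 expression switched on by copper sulfate through the metallothionein promoter; nearly all actives have a fitted effect of over 50% in size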
TDP1 cell CPT = DT40-hTDP1 cell growth loss with CPT | chicken DT40 Tdp1-/-;hTDP1 cells + 20 nM CPT, ATP luminescence, 48 h | Potency, µM (titrated, usually from 46.2 µM), for inactives: top-dose activity change, negative = growth inhibition, actives largely listed as inhibitors | 12% of 420,000 active | AID 686979; also: nearly all actives have a fitted effect of over 55% in size
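Chicken DT40 Tdp1-/- cells complemented with human TDP1, 400 cells/well, exposed to compounds plus 20 nM camptothecin for at least 48 h at 37 C; viability read as ATP content by CellTiter-Glo luminescence.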
Numbers without * were called inactive; ? = inconclusive; . = not tested or not shown; [ ] = another dose, or the depositor's remark. Calls follow the shape of the dose curve; as a rule, active = well fitted curve in the direction sought with a large enough effect; inconclusive = small, poorly fitted or top-dose-only effect, or another doubt; inactive = no such curve, though single readings can be large; an effect the other way counts as inactive or inconclusive. % is scaled to controls: 0 for no effect and ±100 for the full control effect; potency is read from the fitted curve at half-maximal effect.

SMILES | TDP1 inh | RORg inh | DT40 TDP1 no CPT | Gal4-VP16 FLuc | TDP1 cell CPT
CCCCC(=O)N1C/C=C\[C@H](c2ccc(OC)cc2)N(Cc2ccc(F)cc2)C(=O)[C@@H]1C | . | . | 16µM* | . | ?
CC1CCCN(C(=O)Nc2ccc(Br)cc2Cl)C1 (stereo not given) | 5% | -8% | -29% | -1%[10 µM] | -12%
COc1ccc2c(OC)cc(=O)n(C)c2c1 | 5% | -13% | -9% | -19% | 3%
COc1ccccc1-c1csc(C(NC(C)=O)c2ccccc2)n1 (stereo not given) | . | . | -17% | . | -15%
COc1cc(C(=O)Nc2ccccn2)cc(OC)c1OC | 0% | -9% | -8% | 7% | -1%
COc1ccccc1-c1nn(CCC(=O)Nc2cccc(C(C)=O)c2)c2nc(C)cc(C)c12 | 8% | . | 16µM* | . | ?
Cc1cc(C(=O)CN2C(=O)C(=O)N(Cc3ccccc3)C2=O)c(C)n1-c1ccc2c(c1)OCCO2 | 5% | 6% | 21µM* | 7% | 15µM*
Cc1ccc(OCc2nnc(NC(=O)c3cccnc3)s2)cc1 | . | 11% | -28% | -9% | -16%
COC(=O)/C=C1\OCc2c(F)cccc21 | . | . | -4% | . | -20%
COC(=O)c1c(NC(=O)/C=C/C(=O)O)sc(C)c1-c1ccc(C(C)C)cc1 | 5% | ? | 21µM* | -28% | 4.6µM*
COc1cc(C(CCN2CCCCC2)c2c(OC)cc(OC)c3c(C)cc(=O)oc23)cc(OC)c1OC (stereo not given) | 5% | -11% | 10µM* | -1% | 10µM*
COc1ccc(N2CCN(C(=O)NCc3cccc(OC)c3)CC2)cc1 | -5% | -13% | -20% | 1% | ?
COc1cccc(N2CCN(C(=O)c3oc4ccccc4c3NC(=O)CCc3cc(OC)no3)CC2)c1 | 7% | -18% | ? | 0% | -55%
COc1ccc(OC)c(NC(=O)c2c(NCc3ccc(N(C)C)cc3)sc3c2CCCC3)c1 | 11% | . | ? | . | 21µM*
Cc1nc2cc(Nc3nnc(-c4ccccc4)c4ccccc34)ccc2n1C | 9% | 7.1µM* | ? | 6.3µM* | ?
COc1cccc(C(c2nnnn2C(C)(C)C)N2CCN(C3CCCCC3)CC2)c1OC (stereo not given) | 2% | -1% | -9% | 1% | -22%
CCN(C(=O)COC(=O)C1CCN(S(=O)(=O)c2ccc(C)c(C)c2)CC1)C1CCCCC1 | 3% | . | 0% | . | -1%
CCN1C(=O)[C@H]2[C@@H](c3ccc(-c4ccccc4)c(OC)c3)N[C@@](CC(C)C)(C(=O)OC)[C@H]2C1=O | 2% | . | 15µM* | . | 18µM*
COc1ccccc1N1CCN(S(=O)(=O)c2ccc3nc(-c4ccccc4)[nH]c3c2)CC1 | 11% | ? | 21µM* | -9% | ?
CCOC(=O)CN(Cc1ccccc1)C(C(=O)NC1CCCCC1)c1ccccc1 (stereo not given) | 0% | . | 15µM* | . | 21µM*
COc1ccc2nc(COC(=O)c3cccc([N+](=O)[O-])c3)c(C(C)=O)[n+]([O-])c2c1 | 6% | 1% | -8% | 0% | -4%
Cc1ccn2cc(-c3ccc(O)c(O)c3)nc2c1 | . | -39% | 9.2µM* | 13µM* | 16µM*
Cc1cccc(N2CCN(C(=O)c3cc4c(=O)oc5ccccc5c4s3)CC2)c1C | 9% | . | 1% | . | -17%
Cc1ccc(S(=O)(=O)N2CCCC2C(=O)Nc2nc3c(s2)CCCC3)cc1 (stereo not given) | 4% | ? | 23µM* | ? | ?
CC(NC(=O)CCN1C(=O)c2ccccc2S1(=O)=O)c1ccccc1 (stereo not given) | -11% | . | -4% | . | 33%
SMILES | TDP1 inh | RORg inh | DT40 TDP1 no CPT | Gal4-VP16 FLuc | TDP1 cell CPT
COCCNC(=O)/C(C#N)=C/C=C/c1ccccc1[N+](=O)[O-] | 4% | 13µM* | 7.3µM* | -16% | 10µM*
O=S(=O)(c1cccs1)N1CN(Cc2ccco2)c2nc3ccccc3nc21 | 8% | ? | 13µM* | -24% | ?
CC(C)C(=O)NC(=S)N(Cc1ccccc1)Cc1ccccc1 | 4% | 2.8µM* | 16µM* | 5µM* | ?
CCOC(=O)C1(Cc2ccc(Cl)cc2)CCN(C(=O)c2ccoc2)CC1 | 5% | 13% | ? | -8% | -17%
CCC(=O)c1ccc(OCC(=O)NCCCN2CCOCC2)cc1 | . | . | 4% | . | 3%
CCN(CC)S(=O)(=O)c1ccc2oc(C(=O)N3CCc4ccccc4C3)c(C)c2c1 | -1% | ? | 2.1µM* | 7% | ?
Cc1ccc(Nc2nc(CSc3nnc(-c4ccccc4)n3C)cs2)cc1 | 8% | -105% | ? | -29% | 21µM*
CS(=O)(=O)N1CCN(c2ccccc2NC(=O)c2ccc([N+](=O)[O-])o2)CC1 | 2% | -32% | 8.2µM* | 3% | 3.7µM*
COc1ccccc1C(=O)Nc1ccc(C(=O)Nc2ccccc2C(=O)O)cc1 | 1% | -9% | ? | -2% | ?
CCOc1ccc(CCNC(=O)c2cnccn2)cc1OCC | 3% | 5% | -24% | -1% | 1%
Cn1nnnc1SCC(=O)NC(=O)Cc1ccccc1 | 2% | -13% | 6.5µM* | -2% | 12µM*
COc1ccc(N(C(=O)CCl)C(C(=O)NCCc2ccccc2)c2cccs2)cc1 (stereo not given) | 1% | 11µM* | 4.1µM* | ? | 4.6µM*
O=C(OCc1nnc(-c2ccccc2Br)o1)c1ccco1 | -3% | . | 3% | . | -9%
CCOC(=O)CCCNC(=O)c1cncc(O)c1 | 5% | -21% | -1% | -2% | -1%
O=C(C[C@H]1C[C@@H]2c3cc(NC(=O)c4ccc5c(c4)OCO5)ccc3O[C@@H]2[C@H](CO)O1)NCc1cc(F)ccc1F | . | . | 26µM* | . | ?
O=C(CCN1CCC(c2cccs2)=N1)c1cccs1 | 6% | ? | 5.2µM* | ? | 5.8µM*
COc1ccc(NC(=O)CSc2nc(C3CC3)nc3ccccc23)c(OC)c1 | 12% | -38% | 23µM* | -16% | -20%
O=S(=O)(CCNCc1ccco1)NC1CCCCC1 | . | . | -5% | . | -8%
